Screening data from PubChem.
Efflux pump inh = inhibitors of Candida antifungal efflux pumps expressed in yeast; S. cerevisiae Candida pump triplex, Nile Red efflux; inhibition, % at 10 µM; hit rate 0.44% among 330,000; AID 485275;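 active = plate passing quality check with inhibition over a set limit, or well fluorescence over plate mean plus 4 SD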;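 note: Nile Red retained in pooled yeast measured as flow cytometry median fluorescence; 0% = buffer negative control and 100% = Enniatin B positive control; higher means more Nile Red kept so more efflux inhibition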
VLA-4 inh = inhibition in a human VLA-4 binding assay | AID 2557 | P13612 | hit rate 0.2% among 330,000 | VLA-4 expressing cells, ligand binding flow cytometry | inhibition, % (about 7 µM as worked out from the volumes in the protocol); in the data active = inhibition above about 50%
ALR inh = inhibitors of human sulfhydryl oxidase ALR; P55789; purified ALR, DTT oxidation, H2O2 HRP-luminol luminescence; inhibition, % (no concentration beside the values); hit rate 3.8% among 290,000; AID 485317;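 active = mean replicate inhibition above about 79%, with every replicate also reaching it, limit read from the data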
Bfl-1 A1 inh = inhibitors of the anti-apoptotic protein A1, read as caspase activation; AID 2462; caspase activation, % (no concentration beside the values); hit rate 0.066% among 330,000; MEF A1-2A-BIM cells, Caspase-Glo 3/7 luminescence, 3 h; percent of clofoctol response, vehicle zero;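 active = over half of replicate activation scores above 10%, or exactly half above 10 with the replicate mean above 10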
SUMO Mot1 rescue = SUMOylation pathway inhibition by Mot1-301 growth rescue; hit rate 1% among 320,000; S. cerevisiae Mot1-301 growth rescue, ATP luminescence, 38.5C; percent above DMSO median, 100 means doubled; growth rescue, % at 18.8 µM; AID 2716;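 active = every valid replicate shows activation above 250% relative to neutral control wells; inactive = the rest, any valid replicate at or below 250%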;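 note: OY570 slx delta 5 strain wells were the positive control but not used for scaling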
AHR activator = human AHR activation; activation, % at 5 µM; AID 2796; AHR-responsive luciferase reporter cells, luminescence; hit rate 2.5% among 320,000; P35869; in the data active = activation above about 47%;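 note: 0% = vehicle wells and 100% = reference agonist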
Target sequence (P35869 whole entry, looked up): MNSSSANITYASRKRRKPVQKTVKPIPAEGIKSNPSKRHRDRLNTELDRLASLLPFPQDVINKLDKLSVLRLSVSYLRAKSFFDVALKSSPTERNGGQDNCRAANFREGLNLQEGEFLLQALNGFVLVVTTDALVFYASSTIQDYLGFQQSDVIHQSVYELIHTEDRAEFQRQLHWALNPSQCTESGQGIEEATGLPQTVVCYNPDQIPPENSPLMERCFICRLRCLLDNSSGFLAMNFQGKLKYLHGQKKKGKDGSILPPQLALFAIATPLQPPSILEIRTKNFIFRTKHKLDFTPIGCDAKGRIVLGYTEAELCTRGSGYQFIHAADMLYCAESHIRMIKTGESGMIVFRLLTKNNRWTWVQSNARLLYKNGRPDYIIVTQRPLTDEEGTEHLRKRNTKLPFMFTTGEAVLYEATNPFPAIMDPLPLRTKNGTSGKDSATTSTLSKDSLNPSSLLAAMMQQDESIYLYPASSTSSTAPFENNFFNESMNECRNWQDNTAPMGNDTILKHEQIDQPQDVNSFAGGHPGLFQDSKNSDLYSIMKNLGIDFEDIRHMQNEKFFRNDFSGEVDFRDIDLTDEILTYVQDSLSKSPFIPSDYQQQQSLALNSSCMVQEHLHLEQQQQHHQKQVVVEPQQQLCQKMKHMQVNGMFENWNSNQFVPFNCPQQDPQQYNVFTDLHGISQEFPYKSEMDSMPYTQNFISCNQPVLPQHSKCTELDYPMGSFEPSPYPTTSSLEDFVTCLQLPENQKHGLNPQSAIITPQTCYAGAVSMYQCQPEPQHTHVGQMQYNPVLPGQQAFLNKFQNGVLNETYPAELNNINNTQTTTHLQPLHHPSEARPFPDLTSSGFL
VLA-4 allo CP = confirmation of allosteric modulators of human VLA-4 integrin; shares compounds with VLA-4 inh; U937 cells, HUTS-21 LIBS mAb binding, flow cytometry; LDV ligand present at threefold Kd; inhibition, % at 6.7 µM; hit rate 2% among 1,300; in the data active = inhibition above about 40%;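 note: 0% = ligand without compound and 100% = no ligand background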
Starred values were filed as active, the others as inactive; i = inactive; x = no result shown. Sampled rows, rich in hits. Any-hit rate of the full collection: about 7.2%.

SMILES	Efflux pump inh	VLA-4 inh	ALR inh	Bfl-1 A1 inh	SUMO Mot1 rescue	AHR activator	VLA-4 allo CP
O=C(COc1ccc(-n2cnnn2)cc1)Nc1ccc(F)c(F)c1	0	13	0	-2	-7	-3	x
Cc1ccc(N2C(=O)[C@@H]3[C@H](C2=O)C2c4ccccc4C=NN2[C@@H]3C(=O)c2ccc(Cl)cc2)cc1 (stereo not given in full)	0	3	-6	-1	10	5	x
CC(C)(C)[C@@H]1C=C(C(=O)O)[C@H](c2ccc(Cl)cc2)N1S(=O)(=O)c1ccccc1	0	26	x	x	x	-2	0
O=C(NCc1cccc(Cl)c1)c1ccc2nc(N3CCOCC3)sc2c1	0	23	1	0	155	-1	0
COc1ccc(-n2cc(-c3ccc(OC(F)F)cc3)[n+]3c2CCCCC3)cc1	0	-2	-16	0	-12	0	x
COc1ccc(/C=N/N2CCN(c3ccc(Cl)cc3)CC2)cc1	0	2	-7	0	11	-1	x
Cc1ccc(S(=O)(=O)N2[C@@H](c3ccc(Cl)cc3)C(C(=O)O)=C[C@H]2CC2CCCC2)cc1	0	28	x	x	x	0	-1
CCn1c2ccccc2c2cc(NC(=O)c3cc(OC)cc(OC)c3)ccc21	0	47	-16	2	20	45	32
CCCCCCCCOC(=O)c1ccc(N)cc1	0	50*	-13	0	14	-5	7
CCOC(=O)c1[nH]c2ccccc2c1NC(=O)CC(C)C	0	-6	-4	0	14	18	x
CCN(CC(=O)NCc1ccc(F)cc1)S(=O)(=O)c1ccc(C)cc1	0	2	-7	0	59	-1	2
CCOc1ccc(CCNC(=O)c2ccc3ccccc3n2)cc1OCC	1	6	-5	0	i	36	x
Cc1ccc(F)c(CNC(=O)C2CCC(=O)N(CCN3CCOCC3)C2)c1F (stereo not given)	0	1	2	0	-10	0	x
CC(C)(C)c1csc(SCC(=O)Nc2ccc(Cl)cn2)n1	0	22	-5	0	-10	-2	x
O=C1C2C3C=CC(CO)(O3)C2C(=O)N1c1ccccc1-c1ccccc1 (stereo not given)	0	50*	4	2	-19	0	4
N#C/C(=C\c1ccc(OCC(N)=O)cc1)c1ccccc1	0	10	-20	1	7	-1	x
O=C(N/N=C/c1cc2c(cc1Cl)OCO2)c1cc(-c2ccccc2)n[nH]1	-2	13	x	0	58	34	x
O=C(CSc1ccc2nnc(-c3cccnc3)n2n1)NCC1CCCO1 (stereo not given)	0	-20	x	x	x	2	2
N#Cc1c(-c2c(Cl)cccc2Cl)noc1/C=C/Nc1ccc(C(=O)O)cc1	0	42	0	0	0	-3	-2
CCOc1ccc(NC(=O)COC(=O)c2c(OC)cccc2OC)cc1	0	-6	-1	1	-13	3	-16
CCOc1ccc(S(=O)(=O)Nc2cc(OC)ccc2OC)cc1	0	53*	8	1	-15	2	56*
Oc1ccc(/C=N/Nc2ncnc3nc[nH]c23)cc1	0	6	x	-7	-1	4	x
CCOc1ccc(-c2nnc3ccc(SCC(=O)N4CCCCC4)nn23)cc1	0	18	4	0	44	6	-1
O=C1NC(c2ccccn2)Nc2sc3c(c21)CCC3 (stereo not given)	0	6	-12	-5	9	19	x
Cc1ccoc1C(=O)N1CCCCC1C(=O)O (stereo not given)	0	8	-1	0	5	-3	x
SMILES	Efflux pump inh	VLA-4 inh	ALR inh	Bfl-1 A1 inh	SUMO Mot1 rescue	AHR activator	VLA-4 allo CP
COc1cc2c(cc1OC)C(c1ccc(Br)cc1)CC(=O)N2 (stereo not given)	0	14	-13	1	-4	x	10
O=C(O)C(O)C(O)c1nc2ccccc2[nH]1 (stereo not given)	0	-8	0	0	-18	1	x
Cc1c(NC(=O)CN2CCN(C(=O)c3ccco3)CC2)c(=O)n(-c2ccccc2)n1C	0	-3	-4	-1	4	-1	2
CC(C)/C=C(/C(=O)c1ccc(Cl)cc1Cl)n1cncn1	0	-2	97*	1	12	0	x
Cc1cc(/C=N\NC(=O)c2cccs2)c(C)n1-c1ccc2ncccc2c1	0	93*	-8	-1	-2	11	0
Cn1c(SCC(=O)c2ccc3c(c2)NC(=O)CO3)nc2ccccc21	0	-7	x	0	5	6	x
Cn1c(=O)n(C)c2cc(N3CCCCC3)c(NC(=O)c3ccccc3)cc21	0	0	0	1	-3	3	x
COc1cc(C(=O)Oc2cc(C)[nH]c(=O)c2[N+](=O)[O-])cc(OC)c1OC	0	-18	1	1	-2	-2	x
O=C(OCc1c(F)cccc1Cl)c1cccnc1Cl	0	51*	-2	-1	-3	-3	4
CCc1cccc(C)c1NC(=O)c1ccc2nc(N3CCOCC3)sc2c1	0	50*	3	0	-2	0	4
CCOCCCNC(=O)/C(C#N)=C/c1ccc(Cl)c([N+](=O)[O-])c1	0	59*	-1	0	-29	2	36
CN(C)CCOc1ccc(-c2c(-c3ccccc3)sc3ccccc23)cc1	1	70*	-11	0	34	-2	30
OCC1OC(n2cnc3c(NC4CCCCC4)ncnc32)C(O)C1O (stereo not given)	0	-31	-12	-1	179	1	5
CC(O)CNCCCCOc1ccc(OCc2ccccc2)cc1 (stereo not given)	0	4	10	-1	-7	-3	x
N#CCc1ccc(NC(=O)c2ccc(S(=O)(=O)N3CCOCC3)cc2)cc1	0	-5	-3	1	14	-2	x
O=C(NCc1ccccc1)Nc1cc(Cl)ccc1Cl	0	9	-10	0	980	-1	x
CN(C)c1cccc(C(=O)OCC(=O)N(C)c2ccccc2)c1	0	-8	4	2	-21	1	0
Cc1ccccc1C(=O)N1CCC(C(=O)Nc2ccc(C(C)C)cc2)CC1	0	21	-3	-1	-3	2	14
COc1cccc(C=Nc2ccccc2C#N)c1O	0	24	x	0	6	4	x
Nc1ncnc2c1ncn2[C@@H]1O[C@H](CO)[C@@H](O)[C@@H]1O	0	-23	-17	2	5	2	2
COc1ccccc1-c1nc2ccc(Cl)cc2c(=O)n1O	0	42	0	1	5	2	-5
O=C(O)c1ccccc1NC(=O)C(c1ccccc1)c1ccccc1	0	-2	1	0	-24	-3	4
